# TRHR agonist: agonists of human TRH receptor; TRHR cells, calcium flux fluo-8, FDSS agonist mode; activation, % at 2 µM; actives 0.18% (n = 360,000); AID 493084
#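 TRHR-expressing cells loaded with fluo-8 calcium dye; 23 nL library compound pin-transferred, kinetic FDSS fluorescence (Ex 480/Em 530) recorded about 180 s for agonist-induced calcium release, before a 10 nM TRH EC20 addition for potentiator mode.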
# D1 ag: human D1 receptor agonism | P21728 | HEK293 T-REx D1 cells, calcium flux, agonist mode | activation, % at 2 µM | actives 1% (n = 360,000) | AID 504660
# Target sequence (P21728 whole entry, looked up): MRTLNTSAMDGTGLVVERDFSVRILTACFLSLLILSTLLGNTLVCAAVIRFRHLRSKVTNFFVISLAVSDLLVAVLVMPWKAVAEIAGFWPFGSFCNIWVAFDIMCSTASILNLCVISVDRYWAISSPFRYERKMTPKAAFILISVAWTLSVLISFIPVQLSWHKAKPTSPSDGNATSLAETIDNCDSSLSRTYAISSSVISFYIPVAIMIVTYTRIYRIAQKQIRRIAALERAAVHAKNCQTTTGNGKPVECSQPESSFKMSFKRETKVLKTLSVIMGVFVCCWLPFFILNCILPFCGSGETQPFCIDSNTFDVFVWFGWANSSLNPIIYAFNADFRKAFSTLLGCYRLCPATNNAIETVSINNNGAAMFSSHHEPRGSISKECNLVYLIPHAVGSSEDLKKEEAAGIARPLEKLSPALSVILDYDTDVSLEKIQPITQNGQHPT
#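 Agonism was scored from calcium flux recorded over 180 s (1 read/s) after pintool compound addition, following a 10-cycle baseline. Cells were inducible force-coupled HEK293 TREx D1, plated overnight at 30 C and loaded with no-wash calcium dye.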
# D1 antag: antagonists of human D1 dopamine receptor. actives 3.2% (n = 360,000). HEK293 TREx D1 cells, calcium flux, dopamine EC80; active compounds read low. AID 504652. activity change, negative = inhibition, % at 10 µM; in the data active means activity change below about -30%
#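 Using tetracycline-induced force-coupled D1 Hek293 cells and a calcium dye, signals were followed for 180 s after compound, then for 180 s after EC80 dopamine, to detect inhibitors.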
# TRHR enhancer: allosteric enhancers of human TRH receptor. P34981. actives 0.66% (n = 360,000). TRHR cells, fluo-8 calcium fluorescence, EC20 TRH enhancement. enhancement, % at 2 µM; in the data active means enhancement above about 30%
#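 Enhancer read-out: after compound pinning and an initial kinetic agonist-mode read, an EC20 of TRH (10 nM final) was injected and fluo-8 calcium signal (Ex 480/Em 530) followed at 1 s/cycle for 100 cycles in TRHR-expressing cells.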
# D1 potentiator: potentiators of human D1 dopamine receptor | P21728 | HEK293 TREx D1 cells, calcium flux, dopamine EC20 potentiation | potentiation, % at 10 µM | actives 0.036% (n = 360,000); in the data active means potentiation above about 30%
# A number is an active result; i = inactive; nt = no result shown; ! = not active in a repeat. Sampled rows, rich in hits. Any-hit rate of the full collection: about 4.7%. Unless noted, no stated cut-off is given here; in the data, active means activation above about 30%; inactive means the rest.
SMILES,TRHR agonist,D1 ag,D1 antag,TRHR enhancer,D1 potentiator
Cc1ccc(OCC(=O)NNC(=S)NC(=O)c2cccs2)c(C)c1,i,i,i,i,i
Cc1ccccc1C(=O)Nc1nnc(-c2ccc(F)cc2)o1,i,i,-37.0,i,i
CCc1ccc(NC(=O)C(CC)n2c(=O)c(-c3ccccc3NC(C)=O)nc3ccccc32)cc1 (centres undefined),i,i,i,i,i
O=C(NC1CCCc2ccccc21)c1cn2ccccc2n1 (centres undefined),i,i,i,i,i
Cc1nc2ccccc2n1CCOc1ccc([N+](=O)[O-])cc1,i,i,-40,i,i
Cc1ccc(CCNC(=O)CCS(=O)(=O)c2cc3c(cc2C)NC(=O)CO3)cc1,i,i,-86!,i,i
O=C(NCCO)c1nc2ccccc2s1,i,i,i,i,i
CCOc1ccccc1NC1=CC(=O)CC(c2ccccc2)C1 (centres undefined),i,i,-31,i,i
CCCCNC(=O)c1ccc2c(=O)n(-c3ccccc3)c(=O)[nH]c2c1,i,i,-64,i,i
Cc1c(NC(=O)Nc2ccccc2C(F)(F)F)sc2nc3n(c(=O)c12)CCC(C)CC3 (centres undefined),i,i,i,i,i
CS(=O)(=O)N1CCc2cc(S(=O)(=O)NCCNS(=O)(=O)c3ccc4c(c3)CCN4S(C)(=O)=O)ccc21,i,i,i,i,i
COc1cc(/C=C/c2nc3cc(Cl)ccc3c(=O)n2-c2ccc(C)cc2C)cc(OC)c1OC,i,i,-44,i,i
COc1cccc(CNC(=O)Cn2nc3c(cc2=O)CCCC3)c1OC,i,i,i,i,i
COc1ccc(C(=O)NNC(=O)C(NC(=O)c2ccccc2NC(=O)c2ccco2)C(C)C)cc1 (centres undefined),i,i,i,i,i
Cc1cccc(NC(=O)NC2CCCc3ccccc32)c1 (centres undefined),i,i,-44,i,i
Cc1nn(C)c(C)c1S(=O)(=O)N(CC(=O)Nc1nccs1)c1ccc(C(C)C)cc1,i,i,i,i,i
CCn1c(CNc2ccc(OC)cc2)nnc1SCC(=O)N1CCCc2ccccc21,i,i,i,i,i
COc1cc2c(cc1Cl)/C(=C\CCN(C)C)c1ccccc1S2,i,i,-41,i,i
COc1ccc(NS(=O)(=O)c2cccc(C(=O)NCC(c3ccco3)N3CCCCC3)c2)cc1 (centres undefined),i,i,i,i,i
Nc1ccc2nc(-c3ccccc3)[nH]c2c1,i,i,i,i,i
CCOC(=O)C1CCC(CN(Cc2ccc(OC)cc2)S(=O)(=O)c2ccc(F)c(C(=O)Nc3ccc(C)c(C)c3)c2)CC1 (centres undefined),i,i,i,i,i
CC(C)CC1(C)NC(=O)N(CC(=O)Nc2cccc(S(=O)(=O)N(C)c3ccccc3)c2)C1=O (centres undefined),i,i,-38.7,i,i
CCCN(CCC)S(=O)(=O)c1ccc(C(=O)OCCN2C(=O)c3cccc4c(N5CCOCC5)ccc(c34)C2=O)cc1,i,113.2,i,i,i
COc1ccc(OCC(=O)Nc2ccc(NC(=O)c3ccco3)cc2)cc1,i,i,i,i,i
CCCc1cc(=O)[nH]c(SCC(=O)NCC2COc3ccccc3O2)n1 (centres undefined),i,i,i,i,i
SMILES,TRHR agonist,D1 ag,D1 antag,TRHR enhancer,D1 potentiator
O=c1[nH]c2ccccc2cc1CN(CC1CCCO1)S(=O)(=O)c1ccccc1 (centres undefined),i,i,-34.9,i,i
COc1ccc(N(CC(=O)Nc2nccs2)S(=O)(=O)c2c(C)nn(C)c2C)cc1,i,i,-55,i,i
COc1ccc(C(=O)NC(=S)Nc2cc3oc4ccccc4c3cc2OC)cc1,i,i,-78,i,i
Cc1ccc(-c2ccc(CCC(=O)O)n2-c2cccc(C(=O)O)c2)cc1,i,i,i,i,i
CCOc1ccccc1NC(=O)CSc1c(C)cnc2c1c(=O)n(C)c(=O)n2C,i,i,nt,i,i
CC(=O)N(/N=C1\Sc2ccccc2C1=O)c1ccccc1,i,i,-44,i,i
O=C(NCc1ccccc1Br)c1cnc2sc(N3CCCCCC3)nn2c1=O,i,i,i,i,i
COc1cccc(-c2noc(COc3cccc(C)c3C)n2)c1,i,i,i,i,i
Cc1ccc(NC(=S)NC(=O)C2CC2)cc1Cl,i,i,-72.6,i,i
COCCN(CC(=O)Nc1cccc(C)c1C)C(=O)Cc1sc(C)nc1-c1ccc(F)cc1,i,i,i,i,i
CCn1nc(C)c(Br)c1-c1nc(CS(=O)(=O)c2ccsc2)no1,i,i,i,37,i
CCN(CC)C(=O)c1ccc(Cn2cc([N+](=O)[O-])cn2)o1,i,i,-37,i,i
CC(C)CN1CCC(=O)N([C@H](CSc2ccc(Br)cc2)c2ccccc2)CC1,i,i,-44,i,i
CC(NC(=O)c1ccco1)c1nc(-c2ccc(Cl)cc2)no1 (centres undefined),i,i,i,i,i
COC(=O)c1sccc1S(=O)(=O)N(CC(=O)NCc1ccccc1)c1ccccc1,i,i,i,i,i
COc1ccc2c(c1)c1c(c(=O)n(-c3ccccc3C)c(=O)n1C)n2C,i,i,i,i,i
COCCN1Cc2cccc(C(=O)Nc3ccc(Cl)cc3Cl)c2C1=O,i,i,i,i,i
CCOc1ccc(N/C(SC)=C(/C#N)C(N)=O)cc1,i,i,-52,i,i
CC(C)C[C@H](NC(=O)CCCn1nnc2ccccc2c1=O)C(=O)O,i,i,i,i,i
CCNS(=O)(=O)c1ccc(NC(=O)Nc2cc(C)ccc2OC)cc1,i,i,-37,i,i
COc1ccc(CN2CC(C(=O)NCCc3ccc(C)cc3)CC2=O)cc1 (centres undefined),i,i,-47,i,i
COc1cc(OC)cc(C(=O)NCC(=O)OCC(=O)Nc2ccc(C)c(S(=O)(=O)N3CCOCC3)c2)c1,i,i,i,i,i
O=C(c1cccc(C(F)(F)F)c1)N1CCCCCC1,i,i,-56,i,i
CCCCCCNC(=O)c1cn(CC)c2cc(N3CCN(C)CC3)c(F)cc2c1=O,i,87,-50,i,i
Cc1ccccc1N1CCN(C2CCCN(C(=O)c3cnsn3)C2)CC1 (centres undefined),i,i,i,i,i
CCCNC(=O)C/C(C)=N/NC(=O)COc1ccc(C)cc1Br,i,i,i,i,i
CCn1cc(C(=O)O)c(=O)c2cc(F)c(N3CCNCC3)cc21,i,i,-48,i,i
Cc1ccc(CNC(=O)CC2Oc3ccccc3NC2=O)cc1 (centres undefined),i,i,i,i,i
CCOC(=O)c1c(NC(=O)c2cc(=O)c3ccc(C)cc3o2)sc(C)c1C,i,i,i,i,i
CCn1c(=O)cc(SCC(=O)NCCCN2CCN(c3ccccc3F)CC2)c2ccccc21,i,30,-81,i,i
